{"source": "PubChem BioAssay AID2685", "about": "(National Center for Advancing Translational Sciences (NCATS), 2010)", "note": "Among all 320,000 compounds or so, about 2,100 (0.66%) were called active. About 53% were inconclusive and are not listed. The call rests on the fitted dose curve; in most records, active means well fitted inhibition curve with a large enough effect in the signal ratio, with a control signal flat (not every such curve was filed as active); inconclusive means small, poorly fitted or top-dose-only effect, or effect the other way, or a change in a side signal; inactive means flat fitted curve, though single readings scatter; the % refers to the signal ratio. Many of the other results were omitted from the sample, so actives are more common in it than they were. Potency means the concentration at half of the fitted maximal effect."}
{"experiment": "qHTS Assay for Lipid Storage Modulators in Drosophila S3 Cells;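 on cell number change: cells counted by Cell Tracker Red CMTPX staining in the red channel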; on lipid storage change, negative = inhibition: on the % scale 0 is the no-effect control and ±100 the full control effect", "conditions": "BODIPY lipid droplet fluorescence, 18-24 h, cells fed with added oleic acid; cell number change: measured here: cell count max response; series mostly up to 46.1 µM; lipid storage change, negative = inhibition: at the top concentration", "how_it_was_run": "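Drosophila S3 cells got compounds at several concentrations plus oleic acid (400 uM solution). Laser-scanning cytometry with 488 nm excitation read lipid droplets at 500-530 nm and cells at 575-640 nm. Percent activity was relative to 20 uM Triacsin C.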", "units": {"cell number change": "%"}}
{"smiles": "O=C(CN1CCN(c2ccc(O)cc2)CC1)Nc1cc(S(=O)(=O)N2CCCC2)ccc1Cl", "lipid storage change, negative = inhibition": "4.5% (inactive)", "cell number change": -1.92}
{"smiles": "O=C(NCC(=O)N1CCN(c2ccccc2F)CC1)c1ccc(Br)o1", "outcome": "inactive"}
{"smiles": "Cc1ccc(CNC(=O)[C@H](Cc2ccccc2)NC(=O)c2ccco2)cc1", "lipid storage change, negative = inhibition": "11.7% (inactive)", "cell number change": 9.45}
{"smiles": "Cc1cc(C)nc(N2CCN(C(=O)CCC(=O)Nc3nnc(C(C)C)s3)CC2)n1", "lipid storage change, negative = inhibition": "0.665% (inactive)", "cell number change": 0.873}
{"smiles": "COCC1CCN(Cc2nc(-c3ccc(OC)cc3)no2)CC1", "lipid storage change, negative = inhibition": "8.81% (inactive)", "cell number change": 9.88}
{"smiles": "O=C(O)C1CC(=O)N(C2CCCCC2)C1c1ccccc1", "note": "(stereo unspecified)", "outcome": "inactive", "cell number change": -5.69}
{"smiles": "CC(c1ccccc1)C1C(C#N)=C(N)OC2=C1C(=O)CC(C)(C)C2", "note": "(stereo unspecified)", "lipid storage change, negative = inhibition": "6.38% (inactive)"}
{"smiles": "O=C(NCC1COc2ccccc2O1)c1cccc(S(=O)(=O)N2CCOCC2)c1", "note": "(stereo unspecified)", "outcome": "inactive", "cell number change": -18}
{"smiles": "Cc1cc(C(=O)OCC(=O)NC2CCC(C)CC2)c(C)o1", "note": "(stereo unspecified)", "outcome": "inactive", "cell number change": 1.2}
{"smiles": "Cn1c(C(=O)NCC2CCCO2)cc2oc3ccccc3c21", "note": "(stereo unspecified)", "Potency": "0.58 µM (active)", "cell number change": -14.1}
{"smiles": "CC(C)Oc1cccc(C(=O)O)c1", "Potency": "16.4 µM (active)", "cell number change": 0.0714}
{"smiles": "CCOc1cc(C(c2c(C)[nH][nH]c2=O)c2c(C)[nH][nH]c2=O)ccc1OS(=O)(=O)c1ccccc1", "Potency": "29.1 µM (active)", "cell number change": -2.58}
{"smiles": "COc1ccc(C2C(C(=O)N3CCCCC3)CC(=O)N2c2ccc(OC)cc2)cc1", "note": "(stereo unspecified)", "lipid storage change, negative = inhibition": "20.1% (inactive)", "cell number change": -20}
{"smiles": "C=CCSc1nsc(NC(=O)Nc2ccc(F)cc2)n1", "Potency": "5.17 µM (active)", "cell number change": -16.2}
{"smiles": "CCc1ccc(OCC(=O)Nc2ccc3c(c2)COC3=O)cc1", "lipid storage change, negative = inhibition": "16% (inactive)", "cell number change": 8.42}
{"smiles": "COc1ccccc1NC(=O)COC(=O)/C=C/c1ccc2c(c1)OCO2", "lipid storage change, negative = inhibition": "3.62% (inactive)", "cell number change": 18}
{"smiles": "Cc1ccc2nc(SCC(=O)Nc3cc(C)on3)nc(=O)n2c1", "cell number change": 23.9, "lipid storage change, negative = inhibition": "-10.5% [at 0.0737 µM] (inactive)"}
{"smiles": "Cc1cc(C)n(-c2ccc(C(=O)NC3CCCCC3)cc2)n1", "lipid storage change, negative = inhibition": "14.6% (inactive)", "cell number change": 17.4}
{"smiles": "CC(CCc1ccccc1)NC(=O)C1CCN(S(=O)(=O)c2cnc[nH]2)CC1", "note": "(stereo unspecified)", "outcome": "inactive"}
{"smiles": "N/C(Cc1ccc([N+](=O)[O-])cc1)=N\\OC(=O)c1ccc(Br)cc1", "Potency": "8.2 µM (active)", "cell number change": 0.393}
{"smiles": "CC(=O)Nc1ccc(-n2c(C)ccc2-c2ccccc2)cc1", "lipid storage change, negative = inhibition": "6.88% (inactive)", "cell number change": 12.4}
{"smiles": "CCn1c(SCC(=O)N(C)C2CCS(=O)(=O)C2)nnc1-c1ccccc1", "note": "(stereo unspecified)", "lipid storage change, negative = inhibition": "-21% (inactive)", "cell number change": -11.5}
{"smiles": "CCCNC(=O)CN(C)S(=O)(=O)c1ccc(F)cc1", "lipid storage change, negative = inhibition": "-19.4% (inactive)", "cell number change": -1.04}
{"smiles": "COCCCNC(=O)CN(c1cc(OC)ccc1OC)S(=O)(=O)c1ccccc1", "outcome": "inactive", "cell number change": 13.9}
{"smiles": "CC(C)Oc1ccc(N2CC(C(=O)Nc3ccc(N4CCOCC4)cc3)CC2=O)cc1", "note": "(stereo unspecified)", "lipid storage change, negative = inhibition": "7.42% (inactive)", "cell number change": 15.2}
{"smiles": "O=C(Nc1ccc2ccccc2c1)c1ccc2[nH]c(=O)c(=O)[nH]c2c1", "lipid storage change, negative = inhibition": "-0.0479% (inactive)", "cell number change": -10.4}
{"smiles": "O=S(=O)(Nc1ccc(Cl)cn1)c1ccccc1", "lipid storage change, negative = inhibition": "-4.96% (inactive)", "cell number change": 14.4}
{"smiles": "CCCC(C(=O)NCCC(C)C)N(Cc1ccc(F)cc1)C(=O)c1snc(C(N)=O)c1N", "note": "(stereo unspecified)", "lipid storage change, negative = inhibition": "3.86% (inactive)", "cell number change": -7.77}
{"smiles": "Cc1ccc(C(=O)NCC(c2ccco2)N2CCCCC2)s1", "note": "(stereo unspecified)", "outcome": "inactive", "cell number change": 20.8}
{"smiles": "CCc1ccc(CN(C)C(=O)c2cc(=O)c3ccccc3o2)cc1", "outcome": "inactive"}
{"smiles": "CCCN1C2CCCC1CC(NC(=S)NCCCOCC)C2", "note": "(stereo unspecified)", "outcome": "inactive", "cell number change": -29.4}
{"smiles": "O=C(COC(=O)c1ccc(S(=O)(=O)N2CCOCC2)cc1)NCc1cccs1", "lipid storage change, negative = inhibition": "-5.08% (inactive)", "cell number change": -3.56}
{"smiles": "COc1cc(-c2nnc(SC(C)C(=O)Nc3c(C)n(C)n(-c4ccccc4)c3=O)o2)cc(OC)c1OC", "note": "(stereo unspecified)", "Potency": "25.9 µM (active)", "cell number change": -15.3}
{"smiles": "Cc1ccc(Sc2ncccc2[N+](=O)[O-])cc1", "lipid storage change, negative = inhibition": "-8.13% (inactive)", "cell number change": -12.8}
{"smiles": "Cc1ccc2nc(-c3cccc(S(=O)(=O)N4CC(C)OC(C)C4)c3)cn2c1", "note": "(stereo unspecified)", "Potency": "16.4 µM (active)", "cell number change": -15.5}
{"smiles": "O=C(O)CCCC(=O)Nc1ccc(N=Nc2ccccc2)cc1", "lipid storage change, negative = inhibition": "0.135% (inactive)", "cell number change": 17}
{"smiles": "CN(C)C(=O)N1CCN(C(=O)N2CCOCC2)CC1", "lipid storage change, negative = inhibition": "0.227% (inactive)", "cell number change": 3.54}
{"smiles": "Cc1ccc(/C=C/C(=O)Nc2sc(C)c(C)c2C(=O)OC(C)C)o1", "lipid storage change, negative = inhibition": "-0.0019% (inactive)", "cell number change": 0.157}
{"smiles": "Clc1ccc(OCCCc2nc(-c3cccnc3)no2)c(Cl)c1", "Potency": "14.6 µM (active)", "cell number change": -29.5}
{"smiles": "O=C(CCC(=O)c1ccccc1)NCCc1c[nH]c2ccccc12", "lipid storage change, negative = inhibition": "3.97% (inactive)", "cell number change": -0.682}
{"smiles": "O=C(CSc1ccccc1)Nc1nnc(COc2ccc(Cl)cc2)s1", "Potency": "9.2 µM (active)", "cell number change": -4.77}
{"smiles": "C/C(=N\\NC(=O)c1ccc(-c2ccccc2)cc1)C1C(=O)c2ccccc2C1=O", "lipid storage change, negative = inhibition": "-10.9% (inactive)", "cell number change": 2.31}
{"smiles": "CCOc1ccc(N(CC(=O)NC(C(C)C)C(C)C)S(=O)(=O)c2ccc(OC)c(OC)c2)cc1", "lipid storage change, negative = inhibition": "-10.3% (inactive)", "cell number change": 14}
{"smiles": "O=C(COc1ccc2c3c(c(=O)oc2c1)CCC3)N1CCN(c2ccccc2)CC1", "lipid storage change, negative = inhibition": "74.1% (inactive)", "cell number change": 28.4}
{"smiles": "Cc1ccc(C(=O)O)cc1S(=O)(=O)N1CCC(C(=O)O)CC1", "lipid storage change, negative = inhibition": "16% (inactive)", "cell number change": -0.135}
{"smiles": "Cc1nn(C(C)CC(=O)O)c(C)c1C", "note": "(stereo unspecified)", "Potency": "23.1 µM (active)"}
{"smiles": "COc1ccc(Nc2ccncc2[N+](=O)[O-])cc1", "lipid storage change, negative = inhibition": "4.18% (inactive)", "cell number change": 12.3}
{"smiles": "O=C(O)c1cc(-c2ccccc2)n[nH]1", "lipid storage change, negative = inhibition": "8.55% (inactive)", "cell number change": -6.51}
{"smiles": "CC(=O)N1c2ccccc2NC2=C(C(=O)CCC2)C1c1ccc(F)cc1", "note": "(stereo unspecified)", "lipid storage change, negative = inhibition": "0.776% (inactive)", "cell number change": 1.82}
{"smiles": "NC(=O)C1CCN(c2ccc(C(F)(F)F)cc2[N+](=O)[O-])CC1", "lipid storage change, negative = inhibition": "3.26% (inactive)"}
{"smiles": "CC(Cl)C(=O)Nc1cc(C(F)(F)F)ccc1N1CCOCC1", "note": "(stereo unspecified)", "lipid storage change, negative = inhibition": "10% (inactive)", "cell number change": -4.52}
{"smiles": "O/N=C1\\CCCc2c1nc(-c1ccccc1F)n2O", "outcome": "inactive"}
{"smiles": "COc1ccc(C2CCCN2C(=O)Nc2ccc(Cl)cc2)cc1OC", "note": "(stereo unspecified)", "lipid storage change, negative = inhibition": "-5.01% (inactive)", "cell number change": -6.06}
{"smiles": "COc1ccc(C)cc1NC(=O)C1CCN(S(=O)(=O)c2cccc3nonc23)CC1", "Potency": "3.66 µM (active)", "cell number change": 15.9}
{"smiles": "O=C(OCc1nc(-c2ccccc2Cl)no1)c1ccco1", "lipid storage change, negative = inhibition": "27% (inactive)", "cell number change": 1}
{"smiles": "CC(=O)Nc1ccc2c(c1)nc(CCN1CCN(c3ccccn3)CC1)n2C", "lipid storage change, negative = inhibition": "25.6% (inactive)", "cell number change": -2.13}
{"smiles": "CN1CCS/C1=C\\C=C1/SC(=S)N(CC(=O)O)C1=O", "lipid storage change, negative = inhibition": "21.7% (inactive)", "cell number change": 6.49}
{"smiles": "CCOc1ccc(/C=C/C2=Cc3c(sc(NC(=O)CSc4n[nH]c(N)n4)c3C#N)C(C)(C)C2)cc1", "Potency": "14.6 µM (active)", "cell number change": -29.6}
{"smiles": "CCCc1nnc(NC(=O)CSc2nc3ccccc3[nH]2)s1", "lipid storage change, negative = inhibition": "3.54% (inactive)", "cell number change": -1.76}
